This is part of a sample that, as a whole, favours compounds with a hit. Of some 79,000 tested, about 15% had one in any assay. Values without a mark were called inactive. Calls of active or inactive are those of the source. Rule as the data show it: active = growth inhibition above about 70%; inactive = the rest.
Test: NCI Yeast Anticancer Drug Screen. Data for the rad50 strain (AID 155);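 also: 0% = growth of vehicle-only cultures of the same strain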
Settings: S. cerevisiae rad50 strain growth inhibition; at 33.0 µM; active compounds read high
Method in brief: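 Growth of the mutant yeast was measured after compound exposure and referenced to vehicle-treated cultures.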

SMILES | growth inhibition
CCS(=O)(=O)c1ccc(/C=C/C=N/NC(=S)NCC(C)C)cc1 | 10%
CCC(=O)Oc1c(Cl)cc(Cl)c2ccccc12 | 5%
COc1cc2c3c(cccc3c1)C(=O)N(CCN(C)C)C2=O | 61%
CN(C)c1ccc(C(C#N)=C(C#N)C#N)cc1 | 11%
O=C(CCCN1CCC2(CC1)CC(=O)N(N1CCCCCC1)C2=O)c1ccc(F)cc1 | 49%
O=C1C2C(C(=O)N1c1ccc(OCc3ccccc3)cc1)C1c3ccccc3C2C2CCCCN21 (configuration not stated) | 41%
CCN(CC)CCC(=O)c1ccc(Oc2ccc(F)cc2)cc1 | 2%
O=Nc1c(NO)ccc2nn(-c3ccccc3)nc12 | 97% (active)
CC(=O)SCCC[Si](C)(C)CCCSC(C)=O | 21%
O=C(O)C1CCCCC1c1c2ccc(=O)c(O)c-2oc2c(O)c(O)ccc12 (configuration not stated) | 28%
Cc1ccc(NN(NC(=O)OC(C)C)C(=O)OC(C)C)cc1 | 8%
O=C1c2ccccc2C(=O)c2cc(CBr)ccc21 | 82% (active)
Cc1c(C(Cc2ccccc2N(C)C(=O)/C=C\C(=O)O)c2c[nH]c3ccccc23)c2ccccc2n1C (configuration not stated) | 8%
CC(C)/C(Cl)=N\OC(=O)Nc1ccc(F)cc1 | 23%
O=C1OC(=O)C2CCCC3CCCC1C32 (configuration not stated) | 96% (active)
CCOC(=O)C(NC(=O)c1ccccc1)(N1CCN(c2cc3c(cc2F)c(=O)c(C(=O)O)cn3C2CC2)CC1)C(F)(F)F (configuration not stated) | 47%
COc1ccc(NC(=S)N/N=C(\c2ccccc2)c2ccccn2)cc1 | 59%
